# Values joined by “and” are separate entries in the source; they are usually repeats but may differ in a detail not shown here. Equal values may be shown once. Results filed as inconclusive are left out. Where a call stands in place of a potency, no number is given. Active and inactive are the calls of the source. The call rests on the fitted dose curve; in most records, active means well fitted inhibition curve with a large enough effect in the signal ratio in the repeat runs (not every such curve was filed as active); inconclusive means weak or mixed curves, or effect the other way; inactive means no such curve, though single readings can be large or run the other way; the % refers to the signal ratio.
# Target: Estrogen receptor beta (Homo sapiens) (UniProt Q92731)
# Test: qHTS assay to identify small molecule antagonists of the estrogen receptor beta (ER-beta) signaling pathway (AID 1259378)
# Details: ER-beta-UAS-bla HEK293T, beta-lactamase FRET ratio, 16 h; series mostly up to 92.4 µM
# Outline: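 Antagonist mode: compounds added to beta-lactamase reporter HEK293T ER-beta-UAS cells stimulated with E2 (1nM final), 16 hr at 37C. LiveBLAzer B/G FRET substrate, 2 hours room temperature, fluorescence read-out.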
# Potency means the concentration at half of the fitted maximal effect.
# Sequence of Estrogen receptor beta (Homo sapiens) (Q92731 whole entry, looked up): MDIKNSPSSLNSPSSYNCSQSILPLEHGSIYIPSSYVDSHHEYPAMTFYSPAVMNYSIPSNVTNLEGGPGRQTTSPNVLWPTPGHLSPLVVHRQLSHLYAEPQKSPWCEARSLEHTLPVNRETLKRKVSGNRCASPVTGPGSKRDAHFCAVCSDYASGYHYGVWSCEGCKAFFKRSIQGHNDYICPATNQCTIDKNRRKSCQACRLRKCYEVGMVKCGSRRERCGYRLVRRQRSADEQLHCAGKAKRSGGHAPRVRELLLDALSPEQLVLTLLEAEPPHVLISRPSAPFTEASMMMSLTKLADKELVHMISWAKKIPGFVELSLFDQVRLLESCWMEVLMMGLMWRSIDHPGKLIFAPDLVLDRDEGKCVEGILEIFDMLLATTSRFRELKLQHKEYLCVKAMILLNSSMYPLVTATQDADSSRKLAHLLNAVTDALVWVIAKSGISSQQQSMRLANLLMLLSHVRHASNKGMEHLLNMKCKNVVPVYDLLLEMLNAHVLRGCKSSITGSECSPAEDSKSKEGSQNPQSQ
row,SMILES,Potency
1,C[C@]12CCC(=O)C=C1CC[C@@H]1[C@@H]2C(=O)C[C@@]2(C)[C@H]1CC[C@]2(O)C(=O)CO,inactive
2,O=[N+]([O-])c1ccc2c(c1)Cc1ccccc1-2,inactive
3,S=C(NC1CCCCC1)NC1CCCCC1,6.11 µM (active)
4,CCCCC(CC)COCC1CO1 (configuration not stated),inactive
5,Nc1ccccc1N,inactive
6,Nc1ncnc2nc[nH]c12,inactive
7,CCCCOCCOCCO,inactive
8,c1ccc2c(c1)Oc1ccccc1S2,inactive
9,c1ccncc1,inactive
10,CCCCCCCCCCCO,inactive
11,CCCCOCCOCCOCCO,inactive
12,CCOC(=O)C(C#N)=C(c1ccccc1)c1ccccc1,4.33 µM (active) and 5.31 µM (active)
13,CC(=O)CC/C=C(\C)CCC=C(C)C,inactive
14,CC1=CC2C3CC(C=C3C)C2C1 (configuration not stated),inactive
15,Cn1cnc([N+](=O)[O-])c1Sc1ncnc2nc[nH]c12,inactive
16,CCCCNS(=O)(=O)c1ccccc1,inactive
17,OC(CCl)CCl,inactive
18,COc1ccccc1/C=C/C=O,55.9 µM (active) and 54.5 µM (active)
19,O=C(OCc1ccccc1)c1ccccc1O,inactive
20,c1cc(-c2ccncc2)ccn1,inactive
21,CC(C)OB(OC(C)C)OC(C)C,inactive
22,CC(C)=CCCC(C)CCO (configuration not stated),inactive

# From PubChem BioAssay (Tox21)
